Laboratory results: PubChem BioAssay (Tox21)
Inconclusive results are not listed. Activity calls are given as the source filed them. Unless noted, calls follow the shape of the dose curve; as a rule, active = well fitted curve in the direction sought with a large enough effect in the repeat runs; inconclusive = weak or mixed curves; inactive = no such curve, though single readings can be large; an effect the other way counts as inactive or inconclusive.

Assays:
[1] = qHTS assay to identify small molecule agonists of the peroxisome proliferator-activated receptor delta (PPARd) signaling pathway - cell viability counter screen (AID 743211); also: % is scaled to controls: 0 for no effect and ±100 for the full control effect; nearly all actives have a fitted effect of over 55% in size
Outline: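 Viability of GeneBLAzer PPARd UAS-bla HEK293H cells was assessed after 17 h compound incubation at 37C, using CellTiter-Glo reagent added after the reporter read and luminescence recorded 30 min later.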

[2] = target: Peroxisome proliferator-activated receptor delta (Homo sapiens) (UniProt Q03181); experiment: qHTS assay to identify small molecule agonists of the peroxisome proliferator-activated receptor delta (PPARd) signaling pathway (AID 743212; calls by dose curve; also: % is scaled to controls: 0 for no effect and ±100 for the full control effect)
Chain of Peroxisome proliferator-activated receptor delta (Homo sapiens) (Q03181 whole entry, looked up): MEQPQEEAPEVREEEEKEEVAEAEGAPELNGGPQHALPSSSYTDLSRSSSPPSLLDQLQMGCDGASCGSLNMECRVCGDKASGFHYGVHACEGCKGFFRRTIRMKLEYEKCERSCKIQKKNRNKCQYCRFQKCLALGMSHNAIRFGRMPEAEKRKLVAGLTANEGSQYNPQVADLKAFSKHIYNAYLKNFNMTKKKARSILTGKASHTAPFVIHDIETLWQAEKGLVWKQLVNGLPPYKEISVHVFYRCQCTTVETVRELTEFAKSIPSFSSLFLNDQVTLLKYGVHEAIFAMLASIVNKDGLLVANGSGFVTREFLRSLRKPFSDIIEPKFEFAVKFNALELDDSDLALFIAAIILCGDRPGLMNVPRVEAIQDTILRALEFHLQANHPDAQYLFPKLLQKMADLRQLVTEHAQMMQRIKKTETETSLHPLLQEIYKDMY
Outline: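 Cells expressing a UAS-driven beta-lactamase reporter (PPARd-bla HEK293H) were given test compounds after a 5 h settle and kept at 37 C. Reporter activity was then measured as FRET fluorescence using LiveBLAzer B/G substrate.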

[3] = qHTS assay to identify small molecule antagonists of the peroxisome proliferator-activated receptor delta (PPARd) signaling pathway - cell viability counter screen (AID 743213); also: % is scaled to controls: 0 for no effect and ±100 for the full control effect; nearly all actives have a fitted effect of over 50% in size
Outline: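 Same-well viability: cells pre-incubated 5 h, dosed with compound plus 300 nM L165041, kept 17 h at 37 C, FRET substrate 2 h RT, then CellTiter-Glo 30 min RT and luminescence.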

[4] = target: Peroxisome proliferator-activated receptor delta (Homo sapiens) (UniProt Q03181); experiment: qHTS assay to identify small molecule antagonists of the peroxisome proliferator-activated receptor delta (PPARd) signaling pathway (AID 743215; active = well fitted inhibition curve with a large enough effect in the signal ratio in the repeat runs, not every such curve was filed as active; the % refers to the signal ratio;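 also: cells stimulated with agonist L165041 at 300 nM final during compound exposure; series mostly up to about 62 µM; % is scaled to controls: 0 for no effect and ±100 for the full control effect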)
Outline: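 Fluorescence from cleaved LiveBLAzer B/G FRET substrate (2 h, room temperature) reports PPARd-driven beta-lactamase in HEK293H UAS-bla cells. Cells had been treated 17 h at 37 C with compound plus 300 nM final L165041.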

[5] = qHTS assay to identify small molecule agonists of the farnesoid-X-receptor (FXR) signaling pathway - cell viability counter screen (AID 743218); also: % is scaled to controls: 0 for no effect and ±100 for the full control effect; nearly all actives have a fitted effect of over 45% in size
Outline: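 Readout: CellTiter-Glo luminescence, 30 min RT, multiplexed after the FXR-bla FRET reading. HEK 293T FXR-UAS-bla cells received compound 5 h post-plating and were incubated 16 h at 37 C.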

[6] = qHTS assay to identify small molecule antagonists of the farnesoid-X-receptor (FXR) signaling pathway - cell viability counter screen (AID 743221; active = well fitted cell-killing curve with a large enough effect in the repeat runs, not every such curve was filed as active; also: % is scaled to controls: 0 for no effect and ±100 for the full control effect; nearly all actives have a fitted effect of over 50% in size)
Outline: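 Quantitative HTS of the Tox21 10K library run in parallel with the beta-lactamase reporter read. HEK 293T cells carrying a UAS-driven bla reporter got compound and 50 uM CDCA (final) for 16 h; ATP-based luminescence followed.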

[7] = target: Vitamin D3 receptor (Homo sapiens) (UniProt P11473); experiment: qHTS assay to identify small molecule agonists of the vitamin D receptor (VDR) signaling pathway (AID 743222; calls by dose curve; also: % is scaled to controls: 0 for no effect and ±100 for the full control effect)
Chain of Vitamin D3 receptor (Homo sapiens) (P11473 whole entry, looked up): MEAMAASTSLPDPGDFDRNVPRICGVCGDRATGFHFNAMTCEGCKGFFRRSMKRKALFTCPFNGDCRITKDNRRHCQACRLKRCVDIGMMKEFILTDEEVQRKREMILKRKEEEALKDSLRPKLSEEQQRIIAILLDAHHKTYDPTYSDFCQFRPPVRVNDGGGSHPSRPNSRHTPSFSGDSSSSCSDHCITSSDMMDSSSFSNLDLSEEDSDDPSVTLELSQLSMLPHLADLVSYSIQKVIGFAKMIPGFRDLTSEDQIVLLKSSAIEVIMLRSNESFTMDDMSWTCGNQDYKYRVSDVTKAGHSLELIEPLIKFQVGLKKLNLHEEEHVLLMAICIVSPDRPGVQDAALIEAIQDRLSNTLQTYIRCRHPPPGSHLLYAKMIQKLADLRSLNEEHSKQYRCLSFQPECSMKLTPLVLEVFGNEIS
Outline: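 Following 4 h attachment at 37C, VDR-bla cells (2,000 per well) received DMSO-dissolved compounds or controls. After 16 h incubation, LiveBLAzer B/G FRET substrate was added and fluorescence read 2 h later at room temperature.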

[8] = qHTS assay to identify small molecule agonists of the vitamin D receptor (VDR) signaling pathway - cell viability counter screen (AID 743224); also: series mostly up to about 63 µM; % is scaled to controls: 0 for no effect and ±100 for the full control effect; nearly all actives have a fitted effect of over 50% in size
Outline: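 In parallel with the bla FRET readout, cytotoxicity toward VDR-bla cells after 16 h compound exposure was assessed by CellTiter-Glo, with luminescence recorded after a 30 min room-temperature incubation.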

[9] = qHTS assay to identify small molecule antagonists of the vitamin D receptor (VDR) signaling pathway - cell viability counter screen (AID 743225); also: % is scaled to controls: 0 for no effect and ±100 for the full control effect; nearly all actives have a fitted effect of over 50% in size
Outline: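 Cells (VDR-UAS-bla HEK 293T) are plated, rested 4 h at 37C, dosed with compound and 3 nM final 1-alpha,25-dihydroxy vitamin D3, and incubated 16 h. Viability is taken from CellTiter-Glo luminescence in the reporter wells.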

[10] = qHTS assay to identify small molecule agonists of the NFkB signaling pathway - cell viability counter screen (AID 1159515; calls by dose curve; also: series mostly up to about 61 µM; % is scaled to controls: 0 for no effect and ±100 for the full control effect; nearly all actives have a fitted effect of over 55% in size)
Outline: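 Plate 2,000 NFkB-bla ME-180 cells/well; incubate overnight. Add compounds, 5 hr at 37 C. Add FRET substrate, 1.5 hr RT. Add CellTiter-Glo, 30 min RT; read luminescence.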

[11] = qHTS assay to identify small molecule agonists of the endoplasmic reticulum stress response signaling pathway (AID 1159516; active = well fitted activation curve with a large enough effect in the signal ratio in the repeat runs, not every such curve was filed as active; the % refers to the signal ratio; also: % is scaled to controls: 0 for no effect and ±100 for the full control effect)
Outline: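 Beta-lactamase expression from the ER stress response element in HeLa reporter cells is quantified with the LiveBLAzer B/G FRET substrate, read at 405 nm excitation after 2 hr at room temperature, following 5 hr compound treatment at 37 C.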

[12] = qHTS assay to identify small molecule agonists of the endoplasmic reticulum stress response signaling pathway - cell viability counter screen (AID 1159517; calls by dose curve)
Outline: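 Cpd-treated ESRE-bla HeLa (5 hr, 37 C) → LiveBLAzer 2 hr RT → CellTiter-Glo 30 min RT → luminescence.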

[13] = qHTS assay to identify small molecule antagonists of the retinoid-related orphan receptor gamma (ROR-gamma) signaling pathway - cell viability counter screen (AID 1159520)
Outline: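 Tet-on ROR gamma CHO cells (1,000/well) were plated 4 hr, given compounds in DMSO for 2 hr at 37 C, then induced with 1 uM final doxycycline for 16 hr. Viability was read as ATP by CellTiter-Glo luminescence after 30 min.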

[14] = target: Nuclear receptor ROR-gamma (Homo sapiens) (UniProt P51449); experiment: qHTS assay to identify small molecule antagonists of the retinoid-related orphan receptor gamma (ROR-gamma) signaling pathway (AID 1159521)
Outline: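 RORγ antagonism is scored from reduced reporter luminescence in Tet-on CHO cells. Induction used 1 uM final doxycycline hyclate for 16 h at 37 C, following a 2 h compound exposure.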

[15] = qHTS assay to identify small molecule agonists of the AP-1 signaling pathway - cell viability counter screen (AID 1159525; calls by dose curve; also: nearly all actives have a fitted effect of over 55% in size)
Outline: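 Each titration point was normalised to DMSO and tetra n-octyl ammonium bromide controls. The read was Cell Titer Glo luminescence after 30 min at RT, following 5 h compound exposure of ME-180 AP-1-bla cells at 37 °C.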

[16] = qHTS assay to identify small molecule agonists of the AP-1 signaling pathway (AID 1159526; calls by dose curve; also: % is scaled to controls: 0 for no effect and ±100 for the full control effect)
[17] = target: Bile acid receptor (Homo sapiens) (UniProt Q96RI1); experiment: qHTS assay to identify small molecule antagonists of the farnesoid-X-receptor (FXR) signaling pathway (AID 743217; active = well fitted inhibition curve with a large enough effect in the signal ratio in the repeat runs, not every such curve was filed as active; the % refers to the signal ratio; also: % is scaled to controls: 0 for no effect and ±100 for the full control effect)
Chain of Bile acid receptor (Homo sapiens) (Q96RI1 whole entry, looked up): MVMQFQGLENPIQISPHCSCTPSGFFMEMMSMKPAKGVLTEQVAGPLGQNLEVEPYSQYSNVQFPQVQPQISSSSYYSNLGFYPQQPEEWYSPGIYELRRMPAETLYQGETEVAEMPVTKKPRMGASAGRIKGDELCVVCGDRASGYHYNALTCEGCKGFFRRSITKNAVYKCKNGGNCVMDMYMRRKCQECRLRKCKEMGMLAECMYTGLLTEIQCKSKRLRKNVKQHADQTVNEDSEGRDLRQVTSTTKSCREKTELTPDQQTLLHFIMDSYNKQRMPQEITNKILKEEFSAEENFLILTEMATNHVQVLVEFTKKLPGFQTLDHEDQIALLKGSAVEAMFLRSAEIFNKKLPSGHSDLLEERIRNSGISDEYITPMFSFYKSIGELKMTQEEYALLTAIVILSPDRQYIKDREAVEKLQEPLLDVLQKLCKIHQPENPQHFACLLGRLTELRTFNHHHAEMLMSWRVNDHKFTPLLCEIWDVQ
Outline: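 FRET fluorescence after 2 h room-temperature LiveBLAzer loading gives the readout. Prior step: FXR-bla HEK 293T cells, seeded and incubated 5 h, received test compounds plus 50 uM final CDCA for 16 h at 37 °C.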

[18] = target: Bile acid receptor (Homo sapiens) (UniProt Q96RI1); experiment: qHTS assay to identify small molecule agonists of the farnesoid-X-receptor (FXR) signaling pathway (AID 743220; active = well fitted activation curve with a large enough effect in the signal ratio in the repeat runs, not every such curve was filed as active; the % refers to the signal ratio; also: % is scaled to controls: 0 for no effect and ±100 for the full control effect)
Outline: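 FXR-UAS-bla HEK 293T cells carrying a UAS-driven beta-lactamase reporter were plated for 5 h at 37C/5% CO2, then exposed to DMSO-dissolved Tox21 10K compounds for 16 h at 37C. A LiveBLAzer B/G FRET substrate was loaded for 2 h at room temperature before fluorescence reading.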

[19] = target: Vitamin D3 receptor (Homo sapiens) (UniProt P11473); experiment: qHTS assay to identify small molecule antagonists of the vitamin D receptor (VDR) signaling pathway (AID 743223; active = well fitted inhibition curve with a large enough effect in the signal ratio in the repeat runs, not every such curve was filed as active; the % refers to the signal ratio; also: % is scaled to controls: 0 for no effect and ±100 for the full control effect)
Outline: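 Fluorescence from LiveBLAzer B/G FRET substrate, read after 2 h at room temperature, reflects beta-lactamase reporter activity in VDR-bla cells treated 16 h at 37C with compounds and agonist 1alpha,25-dihydroxyvitamin D3 (3 nM final).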

O=C(/N=N/C(=O)OCc1ccccc1)OCc1ccccc1
inactive: outcome [1] | outcome [2] | outcome [3] | outcome [4] | Potency [5] | outcome [6] | outcome [7] | Potency [8] | outcome [9] | outcome [10] | outcome [11] | Potency [12] | outcome [13] | outcome [14] | outcome [15] | outcome [16]

O=C(CS(=O)Cc1ccco1)NC/C=C\COc1cc(CN2CCCCC2)ccn1 (stereo not given)
inactive: outcome [1] | outcome [2] | outcome [4] | Potency [17] | Potency [5] | Potency [18] | outcome [6] | outcome [7] | outcome [19] | Potency [8] | outcome [9] | outcome [10] | outcome [11] | Potency [12] | outcome [13] | outcome [14] | outcome [15] | outcome [16]

CCN(CC)CC(=O)Nc1c(C)cccc1C
inactive: outcome [1] | outcome [3] | Potency [17] | Potency [5] | Potency [18] | outcome [6] | Potency [8] | outcome [9] | outcome [10] | outcome [11] | Potency [12] | outcome [13] | outcome [14] | outcome [15] | outcome [16]

C=CC(OCC)OCC
inactive: outcome [1] | outcome [2] | outcome [4] | Potency [5] | outcome [6] | outcome [7] | Potency [8] | outcome [9] | outcome [10] | outcome [11] | Potency [12] | outcome [13] | outcome [14] | outcome [15] | outcome [16]

CCOC(=O)[C@H](CCc1ccccc1)N[C@@H](C)C(=O)N1C(=O)N(C)C[C@H]1C(=O)O
inactive: outcome [1] | outcome [2] | outcome [3] | outcome [4] | Potency [5] | outcome [6] | Potency [8] | outcome [9] | outcome [10] | outcome [11] | Potency [12] | outcome [13] | outcome [14] | outcome [15] | outcome [16]

CC(=O)/C=C/C1C(C)=CCC(C)C1(C)C (stereo not given)
inactive: outcome [1] | outcome [2] | outcome [4] | Potency [5] | outcome [6] | outcome [7] | outcome [19] | Potency [8] | outcome [9] | outcome [10] | outcome [11] | Potency [12] | outcome [13] | outcome [14] | outcome [15] | outcome [16]

O=C(O)Cc1cn(-c2ccccc2)nc1-c1ccc(Cl)cc1
inactive: outcome [1] | outcome [2] | outcome [3] | outcome [4] | Potency [5] | outcome [6] | Potency [8] | outcome [9] | outcome [10] | outcome [11] | Potency [12] | outcome [13] | outcome [14] | outcome [15] | outcome [16]

CN1CCN(CC(=O)N2c3ccccc3C(=O)Nc3cccnc32)CC1
inactive: activity change, negative = cytotoxicity [1] -5.11% [at 5.95 µM] | activation [2] -1.15% [at 5.95 µM] | viability change, negative = cytotoxic [3] 18.4% [at 6.26 µM] | ratio activity, negative = inhibition [4] 1.31% [at 6.26 µM] | viability change, negative = cytotoxic [5] 9.72% [at 5.95 µM] | activity change, negative = cytotoxicity [6] -5.73% [at 5.95 µM] | activation [7] 2.22% [at 6.01 µM] | activity change, negative = cytotoxicity [8] 0.894% [at 5.95 µM] | viability change, negative = cytotoxic [9] -0.964% [at 6.95 µM] | activity, negative = cytotoxic [10] 1.12% [at 6.95 µM] | activation [11] -0.546% [at 6.95 µM] | activity change, negative = cytotoxicity [12] -3.52% [at 6.95 µM] | activity, negative = cytotoxicity [13] 3.19% [at 8.39 µM] | activity change, negative = inhibition [14] 14.7% [at 8.39 µM] | viability change, negative = cytotoxic [15] 2.29% [at 6.97 µM] | activation [16] -1.4% [at 6.97 µM]

CC1=CCC(C(C)C)=CC1
inactive: outcome [1] | Potency [5] | outcome [6] | Potency [8] | outcome [9] | outcome [10] | outcome [11] | Potency [12] | outcome [13] | outcome [15] | outcome [16]

CCCCCCCCOS(=O)(=O)O
inactive: outcome [1] | outcome [2] | outcome [4] | Potency [17] | Potency [5] | Potency [18] | outcome [6] | Potency [8] | outcome [9] | outcome [10] | outcome [11] | Potency [12] | outcome [13] | outcome [14] | outcome [15] | outcome [16]

CC(=O)c1ccc2c(c1)Cc1ccccc1-2
inactive: outcome [1] | outcome [2] | outcome [3] | outcome [4] | Potency [17] | Potency [5] | Potency [18] | outcome [6] | outcome [7] | Potency [8] | outcome [9] | outcome [10] | outcome [11] | Potency [12] | outcome [13] | outcome [14] | outcome [15] | outcome [16]

c1ccc2nccnc2c1
inactive: outcome [1] | Potency [17] | Potency [5] | Potency [18] | outcome [6] | outcome [7] | Potency [8] | outcome [9] | outcome [10] | outcome [11] | Potency [12] | outcome [13] | outcome [14] | outcome [15] | outcome [16]

CCCCCCCCC(=O)Cl
inactive: outcome [1] | outcome [2] | outcome [3] | outcome [4] | Potency [17] | Potency [5] | Potency [18] | outcome [6] | outcome [7] | Potency [8] | outcome [9] | outcome [10] | outcome [11] | Potency [12] | outcome [13] | outcome [14] | outcome [15] | outcome [16]

O=C(CCNNC(=O)c1ccncc1)NCc1ccccc1
inactive: outcome [1] | Potency [17] | Potency [5] | Potency [18] | outcome [6] | outcome [7] | Potency [8] | outcome [9] | outcome [10] | outcome [11] | Potency [12] | outcome [13] | outcome [14] | outcome [15] | outcome [16]

COc1cc(NS(=O)(=O)c2ccc(N)cc2)nc(OC)n1
inactive: outcome [1] | outcome [2] | outcome [3] | outcome [4] | Potency [5] | outcome [6] | outcome [7] | outcome [19] | Potency [8] | outcome [9] | outcome [10] | outcome [11] | Potency [12] | outcome [13] | outcome [14] | outcome [15] | outcome [16]

CN1C(C)(C)CCCC1(C)C
inactive: outcome [1] | outcome [2] | outcome [4] | Potency [17] | Potency [5] | Potency [18] | outcome [6] | outcome [7] | Potency [8] | outcome [9] | outcome [10] | outcome [11] | Potency [12] | outcome [13] | outcome [14] | outcome [15] | outcome [16]

Cc1cc(NC(=O)C2=C(O)c3ccccc3S(=O)(=O)N2C)no1
inactive: outcome [1] | outcome [2] | outcome [3] | outcome [4] | outcome [6] | outcome [7] | Potency [8] | outcome [9] | outcome [10] | outcome [11] | Potency [12] | outcome [13] | outcome [14] | outcome [15] | outcome [16]

CC(C)(C)OC(=O)c1ccc(O)cc1
inactive: outcome [1] | outcome [2] | outcome [3] | outcome [4] | Potency [17] | Potency [5] | Potency [18] | outcome [6] | outcome [7] | Potency [8] | outcome [10] | outcome [11] | Potency [12] | outcome [13] | outcome [14] | outcome [15] | outcome [16]
